Structures are written as SMILES. Values joined by “and” are separate entries in the source; they are usually repeats but may differ in a detail not shown here. Identical values can stand only once. Where a structure was tested more than once in an assay, its records may differ in their call. Active and inactive are the calls of the source. How the source made its calls: active means hit-call score of the fitted dose curve at least 0.9, where 1 is the maximum; inactive means score below 0.9.

Drawing on PubChem BioAssay (EPA / NIEHS), this text covers outcome and AC50 for 24 compounds.

The target of assay [1] is Paired box protein Pax-6 (Homo sapiens) (UniProt P26367). Put plainly: ATG_Pax6_CIS: Attagene CIS-FACTORIAL HepG2 Assay for human Paired Box 6 (PAX6) (AID 2282956). Particulars: HepG2 CIS-FACTORIAL PAX6 reporter transcription, RNA readout; actives raise or lower the signal. The method, boiled down:
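DMSO-referenced bidirectional fits of reporter mRNA fluorescence; HepG2 with transient cis-promoter MRTUs, 24 h post-dose, RT-PCR plus capillary electrophoresis detection.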

A short description of assay [2]: ATG_PXRE_CIS: Attagene CIS-FACTORIAL HepG2 Assay for human Pregnane X Receptor Element (PXRE) (AID 2282957). The following applies: HepG2 Attagene CIS-FACTORIAL PXRE reporter, mRNA; actives raise or lower the signal. The method, boiled down: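 Endogenous transcription factor activity in HepG2 was gauged through induction of reporter mRNA driven by a cis-regulating promoter element, sampled 24 h post-treatment. Activity was fitted in both directions against DMSO negative control.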

Assay [3] can be described thus: ATG_RORE_CIS: Attagene CIS-FACTORIAL HepG2 Assay for human RAR-related Orphan Receptor Element (RORE) (AID 2282959). Particulars: HepG2 Attagene cis-factorial RORE reporter, mRNA; actives raise or lower the signal. The method, boiled down: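 RORE reporter transcripts reflecting endogenous factor activity were read after 24 h compound exposure of transfected HepG2 cells, using reverse transcription, PCR, fluorescent labelling and capillary electrophoresis sizing. Gain or loss fitted against DMSO.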

Assay [4] in a line: ATG_Sox_CIS: Attagene CIS-FACTORIAL HepG2 Assay for human SRY-box transcription factor (SOX) (AID 2282960). The following applies: HepG2 Attagene cis-factorial SOX reporter, mRNA; actives raise or lower the signal. The method, boiled down: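 Reporter transcripts, measured by RT-PCR and capillary electrophoresis of labelled fragments, report endogenous SOX transcription factor activity. Transiently transfected human HepG2 cells receive chemical for 24 h; changes in either direction are fitted relative to DMSO.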

Assay [5] has as its target Transcription factor Sp1 (Homo sapiens) (UniProt P08047). Kind of assay: ATG_Sp1_CIS: Attagene CIS-FACTORIAL HepG2 Assay for human Specificity Protein 1 (Sp1) (AID 2282961). Particulars: HepG2 Sp1 cis-reporter transcription, actives raise or lower the signal. Put shortly:
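Read-out is reporter transcript level, measured by RT-PCR and fluorescent capillary electrophoresis after 24 h chemical treatment. System: transiently transfected HepG2 cells reporting endogenous transcription factor activity; gain or loss fitted against DMSO baseline.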

Assay [6] in a line: ATG_SREBP_CIS: Attagene CIS-FACTORIAL HepG2 Assay for human Sterol Regulatory Element Binding (SREBP) (AID 2282962). Particulars: HepG2 Attagene cis-factorial SREBP reporter, mRNA; actives raise or lower the signal. Put shortly: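 In this cis-format assay, HepG2 liver cells express reporters controlled by promoter elements responsive to native transcription factors. Exposure lasts 24 h; reporter mRNA fluorescence from capillary electrophoresis gives the signal, fitted bidirectionally against DMSO.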

Assay [7] has as its target Signal transducer and activator of transcription 3 (Homo sapiens) (UniProt P40763). Kind of assay: ATG_STAT3_CIS: Attagene CIS-FACTORIAL HepG2 Assay for human Signal Transducer and Activator of Transcription 3 (STAT3) (AID 2282963). Particulars: HepG2, Attagene cis-factorial STAT3 reporter transcription; actives raise or lower the signal. The method, boiled down:
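Uses human liver HepG2 transiently carrying cis-regulated reporter transcription units. Following 24 h dosing, reporter mRNA induction was detected by RT-PCR and capillary electrophoresis, analysed bidirectionally versus DMSO.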

Assay [8] is described as follows: ATG_TA_CIS: Attagene CIS-FACTORIAL HepG2 Assay for human TA Basal Promoter (AID 2282964). Particulars: HepG2 Attagene CIS-factorial TA basal promoter reporter; actives raise or lower the signal. The method, boiled down: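 Background-control readout: TA basal promoter reporter mRNA, fitted in both directions relative to DMSO. Measured by RT-PCR and capillary electrophoresis 24 hours after treating HepG2 human liver cells transiently carrying multiplexed cis-regulated reporter constructs.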

Assay [9] can be described thus: ATG_PPRE_CIS: Attagene CIS-FACTORIAL HepG2 Assay for human Peroxisome Proliferator-activated Response Element (PPRE) (AID 2282958). Particulars: HepG2 PPRE cis-element reporter, Attagene transcription factor profiling; actives raise or lower the signal. The method, boiled down: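 Endogenous PPRE-driven transcription is measured in HepG2 cells carrying transfected multi-reporter constructs. Reporter transcripts are quantified by RT-PCR, HpaI digestion and capillary electrophoresis 24 h after dosing. DMSO baseline, bidirectional fit.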

The nature of assay [10]: ATG_TCF_b_cat_CIS: Attagene CIS-FACTORIAL HepG2 Assay for human T-Cell-Factor with beta-catenin (TCF/b-cat) (AID 2282965). Particulars: HepG2 TCF/beta-catenin cis-reporter transcription, actives raise or lower the signal. The method, boiled down:
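In this cis-format system, transfected HepG2 cells report endogenous transcription factor activity. Readout after 24 h exposure is reporter transcript abundance from RT-PCR and capillary electrophoresis, analysed for gain or loss of signal versus DMSO.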

Sequence of Transcription factor Sp1 (Homo sapiens) (P08047 whole entry, looked up): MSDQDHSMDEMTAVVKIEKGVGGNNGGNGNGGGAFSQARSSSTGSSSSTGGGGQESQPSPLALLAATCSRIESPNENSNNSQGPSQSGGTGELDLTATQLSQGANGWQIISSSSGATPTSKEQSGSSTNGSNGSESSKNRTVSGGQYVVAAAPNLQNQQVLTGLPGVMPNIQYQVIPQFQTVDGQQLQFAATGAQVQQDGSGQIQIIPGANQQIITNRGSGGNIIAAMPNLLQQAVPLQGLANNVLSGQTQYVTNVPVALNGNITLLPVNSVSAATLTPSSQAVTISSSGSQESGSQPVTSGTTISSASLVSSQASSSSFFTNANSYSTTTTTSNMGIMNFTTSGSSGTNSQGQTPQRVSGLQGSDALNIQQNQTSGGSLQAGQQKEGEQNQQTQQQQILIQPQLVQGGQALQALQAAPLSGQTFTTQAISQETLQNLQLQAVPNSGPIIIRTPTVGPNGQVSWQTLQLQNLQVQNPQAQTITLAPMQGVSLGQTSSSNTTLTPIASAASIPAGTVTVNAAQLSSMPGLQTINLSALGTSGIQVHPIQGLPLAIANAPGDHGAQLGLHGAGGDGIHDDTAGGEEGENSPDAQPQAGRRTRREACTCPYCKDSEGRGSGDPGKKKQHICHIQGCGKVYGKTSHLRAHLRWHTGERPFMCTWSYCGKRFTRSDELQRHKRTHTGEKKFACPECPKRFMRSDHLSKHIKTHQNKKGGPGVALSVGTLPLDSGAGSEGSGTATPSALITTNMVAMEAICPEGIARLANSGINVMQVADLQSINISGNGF
Sequence of Signal transducer and activator of transcription 3 (Homo sapiens) (P40763 whole entry, looked up): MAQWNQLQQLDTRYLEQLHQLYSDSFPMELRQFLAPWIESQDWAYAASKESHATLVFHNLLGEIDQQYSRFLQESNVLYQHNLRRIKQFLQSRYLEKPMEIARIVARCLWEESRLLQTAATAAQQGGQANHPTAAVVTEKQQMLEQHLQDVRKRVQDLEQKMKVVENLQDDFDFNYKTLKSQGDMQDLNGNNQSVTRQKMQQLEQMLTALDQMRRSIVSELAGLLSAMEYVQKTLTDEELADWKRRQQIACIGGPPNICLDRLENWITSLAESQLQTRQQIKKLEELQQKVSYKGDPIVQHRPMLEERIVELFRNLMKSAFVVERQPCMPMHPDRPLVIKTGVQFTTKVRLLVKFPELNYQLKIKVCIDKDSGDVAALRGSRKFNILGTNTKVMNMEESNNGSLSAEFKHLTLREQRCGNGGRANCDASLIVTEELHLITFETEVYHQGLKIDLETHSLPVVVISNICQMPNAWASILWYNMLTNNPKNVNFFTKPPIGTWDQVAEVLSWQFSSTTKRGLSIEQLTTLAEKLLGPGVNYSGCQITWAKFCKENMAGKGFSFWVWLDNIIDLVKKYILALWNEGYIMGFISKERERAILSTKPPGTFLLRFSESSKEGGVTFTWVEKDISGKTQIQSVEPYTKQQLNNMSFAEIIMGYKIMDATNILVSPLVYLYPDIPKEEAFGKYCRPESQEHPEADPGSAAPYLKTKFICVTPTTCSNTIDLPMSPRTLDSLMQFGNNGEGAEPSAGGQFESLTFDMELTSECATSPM
Sequence of Paired box protein Pax-6 (Homo sapiens) (P26367 whole entry, looked up): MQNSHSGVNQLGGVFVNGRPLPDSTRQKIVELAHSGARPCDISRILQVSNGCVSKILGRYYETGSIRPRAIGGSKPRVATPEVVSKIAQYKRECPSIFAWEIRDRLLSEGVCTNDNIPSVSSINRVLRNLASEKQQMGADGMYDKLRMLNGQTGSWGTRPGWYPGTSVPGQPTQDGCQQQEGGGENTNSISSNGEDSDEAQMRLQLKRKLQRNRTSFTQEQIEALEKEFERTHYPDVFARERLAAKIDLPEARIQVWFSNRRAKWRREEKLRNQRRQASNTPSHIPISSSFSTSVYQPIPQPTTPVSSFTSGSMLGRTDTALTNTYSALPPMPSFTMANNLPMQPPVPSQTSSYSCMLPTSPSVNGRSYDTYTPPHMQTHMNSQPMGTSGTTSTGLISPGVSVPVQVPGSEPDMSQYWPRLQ

In the case of `Cc1cc(Cc2ccc(N)c(C)c2)ccc1N`, the compound was classed as inactive in assay [1], in assay [2], in assay [3], in assay [4], in [5] and in assay [7]. The outcome in assay [8] was inactive. The AC50 (usually the concentration giving half of the maximal activity seen) in [6] is 12.9 µM (active).

Turning to `CC(=O)[C@@]1(O)CC[C@H]2[C@@H]3CCC4=CC(=O)CC[C@]4(C)[C@H]3CC[C@@]21C`, the compound was classed as inactive in assay [1], in assay [2], in assay [3], in assay [4], in assay [5] and in assay [6]. The outcome in assay [7] and in assay [8] was inactive. The AC50 in assay [6] was 11.1 µM (active).

With `CN(C)C(=O)NC1(c2ccccc2)CCN(CC[C@@]2(c3ccc(F)c(F)c3)CN(C(=O)c3ccccc3)CCO2)CC1`, the compound was called inactive in assay [1], in assay [9], in [4], in [5], in assay [7] and in assay [8]. Further, the AC50 in [2] was 2.43 µM (active); in assay [6], 26.8 µM (active).

On to `CC(=O)S[C@H](C(=O)N[C@H]1Cc2ccccc2[C@H]2CCC[C@@H](C(=O)O)N2C1=O)C(C)C`, for which the compound was classed as inactive in [1], in [3], in assay [4], in assay [5], in assay [6] and in assay [7]. The compound was classed as inactive in assay [8] and in [10]. In assay [2], the AC50 was 40.9 µM (active).

Regarding `CC(C)c1cccc(C(C)C)c1NC(=O)NS(=O)(=O)c1cc(C(C)(C)O)co1`, the outcome in [1], in assay [3], in [4], in [5], in [6] and in assay [7] was inactive. The compound was classed as inactive in [8]. Moreover, the AC50 in [2] was 16.7 µM (active).

For the compound `CC(C)(O)c1ccc(CNC(=O)c2cccnc2Oc2ccc(F)cc2)cc1`, the compound was classed as inactive in assay [1], in assay [3], in [4], in [5], in assay [7] and in assay [8]. For the same compound, the outcome in assay [10] was inactive. The AC50 in [2] is 7.12 µM (active); in assay [6], 44.6 µM (active).

With `CCc1cc(C2=C(C(=O)O)N(c3ccccc3C(F)(F)F)S(=O)(=O)c3ccccc32)cc2c1OCO2`, the compound was called inactive in [1], in assay [3], in assay [4], in assay [7] and in assay [8]. For the same compound, the half-maximal activity concentration (AC50) in assay [2] was 2.14 µM (active); in [5], 59 µM (active); in assay [6], 26.6 µM (active).

With `COC(=O)[C@H]1[C@H]2C[C@@H]3c4[nH]c5cc(OC)ccc5c4CCN3C[C@H]2C[C@@H](OC(=O)c2cc(OC)c(OC)c(OC)c2)[C@@H]1OC`, the AC50 in assay [1] was 8.41 µM (active); in assay [6] it was 3.96 µM (active). The call in assay [9], in assay [3], in [4], in assay [5], in assay [7] and in assay [8] was inactive.

As to `COc1ccc(OC(F)(F)F)cc1CN[C@H]1CCCN[C@H]1c1ccccc1`, the call in assay [1], in assay [3], in assay [4], in [5], in assay [7] and in assay [8] was inactive. In assay [10], the compound was called inactive. Besides, the concentration at half-maximal activity (AC50) in [2] is 1.85 µM (active); in assay [6] it was 19.4 µM (active).

Take `COC(=O)CCCC(=O)OC`: the result in assay [1], in assay [2], in assay [3], in assay [4], in [5] and in assay [6] was inactive. Besides, the result in assay [7], in [8] and in assay [10] was inactive.

Turning to `CC(=O)CC(c1ccccc1)c1c(O)c2ccccc2oc1=O` (centres undefined), the outcome in assay [1], in assay [3], in [4], in assay [5], in assay [6] and in assay [7] was inactive. Further, in assay [8], the result was inactive. Further, the half-maximal activity concentration (AC50) in assay [2] is 59.1 µM (active) and 59.7 µM (active).

Regarding `CC(C)OC(=O)C(C)(C)Oc1ccc(C(=O)c2ccc(Cl)cc2)cc1`, the half-maximal activity concentration (AC50) in [1] is 27.7 µM (active); in assay [2], 12.3 µM (active); in assay [3], 27.5 µM (active); in assay [8], 22.6 µM (active). The call in [4], in assay [5], in assay [6] and in assay [7] was inactive.

Regarding `CCCCCCCC(=O)OC`, the call in [1], in [2], in [9], in assay [3], in [4] and in [5] was inactive. Besides, the call in assay [6], in assay [7], in assay [8] and in assay [10] was inactive.

Consider `CCCCC(CC)COC(=O)CCCCCCCC(=O)OCC(CC)CCCC` (centres undefined), for which the result in assay [1], in [2], in assay [4], in [5], in [6] and in assay [7] was inactive. Further, the compound was called inactive in assay [8] and in assay [10].

With `c1ccc2occc2c1`, the call in [1], in assay [2], in assay [3], in assay [4], in assay [5] and in assay [6] was inactive. Further, the compound was classed as inactive in assay [7] and in [8].

Take `Nc1nc(Cl)nc2c1ncn2[C@H]1C[C@H](O)[C@@H](CO)O1`: the outcome in assay [1], in assay [2], in assay [3], in assay [4], in assay [5] and in [6] was inactive. Further, the result in [7] and in [8] was inactive.

On to `S=c1[nH]c2ccccc2s1`, for which the call in [1], in assay [3], in [4], in assay [8] and in assay [10] was inactive. Also, the AC50 in [2] was 61.2 µM (active); in assay [9], 28.5 µM (active); in assay [5], 42.5 µM (active); in [6], 59 µM (active); in assay [7], 63.2 µM (active).

For `Cc1occc(=O)c1O`, the call in assay [1], in assay [2], in assay [3], in assay [4], in [5] and in assay [6] was inactive. The call in assay [7], in [8] and in [10] was inactive.

Consider `CCCCCCCCCCCCCCOS(=O)(=O)O`, for which the result in assay [1], in assay [2], in [9], in assay [4], in assay [5] and in assay [6] was inactive. The compound was classed as inactive in assay [7] and in [8].

For the compound `Cc1ccc(C(C)(C)C)c(O)c1`, the AC50 was 152 µM (active) in assay [1]; 25 µM (active) in [2]; 154 µM (active) in assay [4]; 100 µM (active) in assay [5]; 161 µM (active) in [6]. In addition, the call in [3], in [7] and in [8] was inactive.

As for `CCCCc1nc2cccnc2n1Cc1ccc(-c2ccccc2-c2nnn[nH]2)cc1`, the call in assay [1], in [3], in assay [4], in [5], in assay [6] and in assay [7] was inactive. Also, the outcome in [8] and in assay [10] was inactive. The AC50 in assay [2] is 27.2 µM (active).

On to `Nc1nc(=S)c2[nH]cnc2[nH]1`, for which the outcome in assay [1], in assay [3], in assay [4], in assay [5], in assay [6] and in assay [7] was inactive. In addition, the result in assay [8] and in assay [10] was inactive. In addition, the concentration at half-maximal activity (AC50) in assay [2] is 100 µM (active).

As for `O=C1OC(c2ccc(O)cc2)(c2ccc(O)cc2)c2ccccc21`, the AC50 in assay [1] is 36.6 µM (active); in assay [3], 26.7 µM (active); in [5], 41.2 µM (active); in assay [6] it was 27.6 µM (active); in assay [8], 27.7 µM (active). In addition, the outcome in assay [2], in [4] and in assay [7] was inactive.

Consider `CC(=O)O`, for which the result in assay [1], in [2], in assay [4], in assay [5], in assay [6] and in [7] was inactive. In addition, the call in assay [8] and in assay [10] was inactive.
